A short description of assay [1]: qHTS assay to identify small molecule antagonists of the androgen receptor (AR) signaling pathway using the MDA cell line in the presence of 0.5 nM R1881 - cell viability counter screen (AID 1259242). Further: nearly all actives have a fitted effect of over 45% in size. Summed up:
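Concentration-response screen of compounds for toxicity in MDA-kb2 reporter cells: 16 hr at 37C with 0.5 nM R1881, endpoint live-cell protease fluorescence measured in the reporter wells.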
(In general: Quantitative high-throughput screening tests each substance at several concentrations.)

The nature of assay [2]: qHTS assay to identify small molecule HDAC inhibitors (AID 1259364).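 Further: wild-type HCT-116 cells with endogenous class I/II HDAC activity; top concentration of the series differs between compounds; nearly all actives have a fitted effect of over 45% in size.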 Summed up:
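Screening used wild-type human colon HCT-116 cells incubated overnight, dosed with compounds for 2 hours, and assayed with a homogeneous luminogenic HDAC I/II reagent for 30 minutes at room temperature.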

Assay [3] is described as follows: qHTS assay to identify small molecule HDAC inhibitors - cell viability counter screen (AID 1259365). Further: series mostly up to about 92 µM; nearly all actives have a fitted effect of over 50% in size. Summed up:
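To flag cytotoxic hits, 1,500 wild-type HCT-116 cells per well, plated the day before, receive test compounds for 2hr at 37 C before CellTiter-Glo reagent and a luminescence read.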

Assay [4] is described as follows: qHTS assay to identify small molecule agonists of the sonic hedgehog signaling (Shh) pathway - cell viability counter screen (AID 1259366). Further: nearly all actives have a fitted effect of over 50% in size. Summed up: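 Fluorescence from CellTiter-Fluor reports live cells in this counter screen. NIH/3T3-derived Gli1-Luc reporter cells receive test compounds for 24hr at 37C; reagent goes in at 23hr.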
Assay [5] in a line: qHTS assay to identify small molecule antagonists of the sonic hedgehog signaling (Shh) pathway - cell viability counter screen (AID 1259367). Further: nearly all actives have a fitted effect of over 55% in size. Summed up:
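Conditioned medium drove Shh signaling in 3T3 Gli1-Luc cells exposed to compounds at 37C and 5% CO2. Viability was determined from CellTiter-Fluor fluorescence, with reagent incubated 1 hr after 23 hr of treatment.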

Assay [6] in a line: qHTS assay to identify small molecule agonists of the sonic hedgehog signaling (Shh) pathway (AID 1259368; calls by dose curve;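 further: NIH/3T3-derived 3T3Gli1-Luc cells carrying a stable Gli1-driven firefly luciferase reporter; series mostly up to about 92 µM; nearly all actives have a fitted effect of over 15% in size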). Summed up: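 Hedgehog pathway agonism scored by increased firefly luciferase luminescence in 3T3Gli1-Luc cells treated 24 hr at 37 C; detection used a 30 min room-temperature reagent incubation.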
Assay [7] can be described thus: qHTS assay to identify small molecule antagonists of the sonic hedgehog signaling (Shh) pathway (AID 1259369; calls by dose curve; further: nearly all actives have a fitted effect of over 45% in size; further: potency means the concentration at half of the fitted maximal effect). Summed up:
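NIH/3T3 stable Gli1-Luc clone, 2,000 cells/well, 4hr settle; cpd + conditioned medium 24hr; Luc reagent 30min RT; luminescence.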

Assay [8] deals with Estrogen receptor beta (Homo sapiens) (UniProt Q92731). The assay can be described thus: qHTS assay to identify small molecule agonists of the estrogen receptor beta (ER-beta) signaling pathway (AID 1259377; active means well fitted activation curve with a large enough effect in the signal ratio in the repeat runs, not every such curve was filed as active; the % refers to the signal ratio). Summed up: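 Screening used GripTite ER-beta-UAS-bla cells held in 2% charcoal-stripped FBS medium. After overnight (16 hr) compound incubation at 37C, beta-lactamase activity was detected with a FRET substrate by fluorescence.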
Chain of Estrogen receptor beta (Homo sapiens) (Q92731 whole entry, looked up): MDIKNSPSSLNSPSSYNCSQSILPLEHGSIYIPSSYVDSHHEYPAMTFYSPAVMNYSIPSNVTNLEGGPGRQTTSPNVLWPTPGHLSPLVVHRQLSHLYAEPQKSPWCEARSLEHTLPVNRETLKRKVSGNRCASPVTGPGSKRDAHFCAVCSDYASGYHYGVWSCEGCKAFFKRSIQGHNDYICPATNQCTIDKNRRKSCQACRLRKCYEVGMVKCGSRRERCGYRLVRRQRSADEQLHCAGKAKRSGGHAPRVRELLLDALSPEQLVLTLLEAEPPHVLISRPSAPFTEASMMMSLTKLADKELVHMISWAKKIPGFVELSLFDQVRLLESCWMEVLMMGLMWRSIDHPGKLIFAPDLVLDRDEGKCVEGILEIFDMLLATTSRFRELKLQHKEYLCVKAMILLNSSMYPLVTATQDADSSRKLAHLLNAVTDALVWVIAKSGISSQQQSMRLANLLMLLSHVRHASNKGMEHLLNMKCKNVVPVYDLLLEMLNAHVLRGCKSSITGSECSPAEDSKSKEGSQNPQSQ

Assay [9] has the same target. The assay can be described thus: qHTS assay to identify small molecule antagonists of the estrogen receptor beta (ER-beta) signaling pathway (AID 1259378; active means well fitted inhibition curve with a large enough effect in the signal ratio in the repeat runs, not every such curve was filed as active; the % refers to the signal ratio). Summed up: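 ER-beta-UAS-bla HEK293T (GripTite) cells in 2% charcoal-stripped FBS medium were preincubated 6 hr at 37C, dosed with compound, then stimulated with 1 nM E2 (final) for 16 hr; beta-lactamase reporter read by B/G FRET fluorescence after 2 hr substrate loading.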

Assay [10] is described as follows: qHTS assay to identify small molecule agonists of the androgen receptor (AR) signaling pathway in the presence of an antagonist - cell viability counter screen (AID 1259379).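 Further: MDA-kb2 human breast cancer cells carrying an MMTV luciferase reporter; series mostly up to about 92 µM; nearly all actives have a fitted effect of over 25% in size.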 Summed up: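 MDA-kb2 viability measured by CellTiter-Fluor fluorescence in the same wells as the luciferase signal; nilutamide 3.0uM final; 15-point compound titration; 16 hr at 37C.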
Assay [11] is described as follows: qHTS assay to identify small molecule agonists of the estrogen receptor beta (ER-beta) signaling pathway - cell viability counter screen (AID 1259380). Further: nearly all actives have a fitted effect of over 30% in size. Summed up: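 Measured: luminescence from CellTiter-Glo after 30 min at room temperature, added to wells already read for the LiveBLAzer FRET reporter (2 hr substrate); ER-beta-UAS-bla HEK293T cells had 16 hr compound treatment at 37C, 5% CO2.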

Assay [12] can be described thus: qHTS assay to identify small molecule antagonists of the estrogen receptor beta (ER-beta) signaling pathway - cell viability counter screen (AID 1259382). Further: series mostly up to about 92 µM; nearly all actives have a fitted effect of over 55% in size. Summed up: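 Readout: luminescence, CellTiter-Glo, same wells as bla assay. System: ER-beta-UAS-bla GripTite HEK293T, 2% charcoal-stripped FBS. Exposure: compounds plus 1nM 17-beta-estradiol, 16 hr, 37C.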
A short description of assay [13]: qHTS assay to identify small molecule agonists of the estrogen receptor alpha (ER-alpha) signaling pathway in the presence of an antagonist - cell viability counter screen (AID 1259386).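 Further: series mostly up to about 92 µM; cells exposed to compounds for 22 h at 37 °C before the viability read; nearly all actives have a fitted effect of over 30% in size.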 Summed up: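 The test measures whether compounds kill ER-alpha reporter cells (VM7Luc4E2) under antagonist co-treatment (ICI-182,780, 10.0nM). Fluorescence from CellTiter-Fluor is read after a 22hr exposure.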

The target in assay [14] is Estrogen receptor (Homo sapiens) (UniProt P03372). The assay can be described thus: qHTS assay to identify small molecule antagonists of the estrogen receptor alpha (ER-alpha) signaling pathway using the BG1 cell line in the presence of 0.1 nM 17-beta-estradiol (AID 1259244). Further: nearly all actives have a fitted effect of over 50% in size. Summed up: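 Compounds were tested against 0.1 nM (final) 17beta-estradiol in VM7Luc4E2 cells, which express full-length ER-alpha and an ERE-luciferase reporter; luminescence was recorded following 22 h exposure.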
Chain of Estrogen receptor (Homo sapiens) (P03372 whole entry, looked up): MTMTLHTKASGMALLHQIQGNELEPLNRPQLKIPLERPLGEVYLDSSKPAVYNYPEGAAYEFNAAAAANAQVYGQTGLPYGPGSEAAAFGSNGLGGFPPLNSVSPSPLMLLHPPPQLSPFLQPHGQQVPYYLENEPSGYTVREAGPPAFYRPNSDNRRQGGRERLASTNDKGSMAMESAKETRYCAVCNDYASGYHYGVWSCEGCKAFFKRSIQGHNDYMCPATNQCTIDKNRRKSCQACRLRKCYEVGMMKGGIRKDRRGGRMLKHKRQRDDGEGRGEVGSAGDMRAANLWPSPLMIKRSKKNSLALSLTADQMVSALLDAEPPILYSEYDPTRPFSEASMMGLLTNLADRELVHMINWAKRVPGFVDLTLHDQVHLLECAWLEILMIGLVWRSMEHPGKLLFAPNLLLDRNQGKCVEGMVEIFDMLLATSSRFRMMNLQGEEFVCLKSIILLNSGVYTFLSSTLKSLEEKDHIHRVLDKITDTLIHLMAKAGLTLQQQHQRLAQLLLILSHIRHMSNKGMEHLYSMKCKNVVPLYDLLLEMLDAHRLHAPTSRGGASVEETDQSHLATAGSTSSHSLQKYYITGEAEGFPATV

For assay [15] the target is unchanged. The assay can be described thus: qHTS assay to identify small molecule agonists of the estrogen receptor alpha (ER-alpha) signaling pathway in the presence of an antagonist (AID 1259383; calls by dose curve; further: top concentration of the series differs between compounds; nearly all actives have a fitted effect of over 15% in size). Summed up: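 Quantitative HTS confirmation: compounds titrated at 15 concentrations onto estrogen-deprived VM7Luc4E2 cells carrying a four-ERE luciferase construct, with ICI-182,780 present at 10.0nM final. Signal is luminescence after 22hr exposure.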

Assay [16] is described as follows: qHTS assay to identify small molecule agonists or antagonists of the thyroid stimulating hormone receptor (TSHR) signaling pathway - wild type cell line counter screen (AID 1259384; calls by dose curve). Summed up: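 Wild-type HEK293 cells were plated 18 h at 37 C/5% CO2, pin-dosed with compound plus Ro20-1724 medium, held 30 min at room temperature, then given cAMP-d2 and anti-cAMP-cryptate; fluorescence was read after 1 h. Fifteen concentrations, triplicate.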

In assay [17] the target is Thyrotropin receptor (Homo sapiens) (UniProt P16473). The assay can be described thus: qHTS assay to identify small molecule antagonists of the thyroid stimulating hormone receptor (TSHR) signaling pathway (AID 1259385; calls by dose curve; further: nearly all actives have a fitted effect of over 20% in size). Summed up: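 TSHR-HEK293 cells were plated and held 18 h at 37C/5% CO2, then given compound plus Ro20-1724 and stimulated with TSH at 1.5 ng/mL final. After 30 min at room temperature, cAMP was detected with cAMP-d2/anti-cAMP-cryptate (1 h) by fluorescence.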
Chain of Thyrotropin receptor (Homo sapiens) (P16473 whole entry, looked up): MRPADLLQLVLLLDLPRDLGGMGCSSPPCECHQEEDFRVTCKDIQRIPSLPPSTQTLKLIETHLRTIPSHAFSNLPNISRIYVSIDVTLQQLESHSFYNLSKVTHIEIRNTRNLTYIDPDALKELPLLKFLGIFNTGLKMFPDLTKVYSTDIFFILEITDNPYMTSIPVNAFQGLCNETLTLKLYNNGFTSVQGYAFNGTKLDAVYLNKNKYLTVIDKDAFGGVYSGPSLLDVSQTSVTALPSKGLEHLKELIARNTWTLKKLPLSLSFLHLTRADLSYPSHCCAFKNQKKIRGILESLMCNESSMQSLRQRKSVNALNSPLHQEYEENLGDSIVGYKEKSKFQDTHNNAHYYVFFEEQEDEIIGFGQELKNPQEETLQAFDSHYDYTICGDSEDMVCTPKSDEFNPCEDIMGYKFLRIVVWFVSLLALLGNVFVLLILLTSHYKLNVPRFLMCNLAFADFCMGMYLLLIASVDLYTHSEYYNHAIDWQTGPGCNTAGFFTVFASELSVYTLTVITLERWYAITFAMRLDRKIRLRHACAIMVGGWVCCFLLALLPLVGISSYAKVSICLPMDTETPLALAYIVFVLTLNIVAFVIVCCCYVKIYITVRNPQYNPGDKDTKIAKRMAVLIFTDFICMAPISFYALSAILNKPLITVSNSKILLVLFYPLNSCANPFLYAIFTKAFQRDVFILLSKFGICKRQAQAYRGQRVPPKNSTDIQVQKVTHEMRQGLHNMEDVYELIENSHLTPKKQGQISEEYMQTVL

A short description of assay [18]: qHTS assay to identify small molecule phospholipidosis (PLD) inducers (AID 1259344; active means well fitted curve in the direction sought with a large enough effect; an effect the other way counts as inactive or inconclusive). Summed up:
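After 4 h attachment on collagen I, HepG2 cells were dosed with compound alongside LipidTOX Red, kept 24 h at 37 C, fixed, and imaged for lamellar phospholipid pits.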

Records with an inconclusive call do not appear. The source made the active and inactive calls. Unless noted, the call rests on the fitted dose curve; in most records, active means well fitted curve in the direction sought with a large enough effect in the repeat runs; inconclusive means weak or mixed curves; inactive means no such curve, though single readings can be large; an effect the other way counts as inactive or inconclusive.

`CCOC(=O)N(C)C(=O)CSP(=S)(OCC)OCC`: the outcome in assay [1], in [3], in assay [6] and in assay [8] was inactive. For the same compound, the Potency entry in [2], in [4], in [5], in assay [7], in [9] and in assay [10] was “inactive” each time. Moreover, the Potency entry in [11], in [12] and in assay [13] was “inactive” each time.

As for `BrCCCCCCBr`, the result in [1], in [3], in assay [6] and in assay [8] was inactive. The Potency entry in assay [14], in assay [4], in assay [5], in assay [9], in assay [10] and in assay [12] was “inactive” each time. The Potency entry in [15], in assay [16], in assay [17] and in assay [13] was “inactive” in each case. Further, the Potency in assay [7] is 24.3 µM (active).

In the case of `O=[N+]([O-])c1ccc(CBr)cc1`, the outcome in assay [1], in assay [3] and in [6] was inactive. Further, the Potency entry in [14], in assay [4], in assay [5], in [7], in [10] and in assay [11] was “inactive” in each case. The Potency result in [12], in [15], in [16], in assay [17] and in [13] was “inactive” in each case.

As to `CC(C)(C)OC(=O)c1ncn2c1[C@@H]1CCCN1C(=O)c1c(Br)cccc1-2`, the result in [1], in assay [18], in [3], in [6] and in assay [8] was inactive. For the same compound, the Potency entry in assay [2], in assay [4], in [5], in [7], in assay [9] and in [12] was “inactive” each time. Moreover, the Potency result in assay [16], in [17] and in assay [13] was “inactive” each time.

Take `CN1CCC(O)(c2ccc(F)cc2)C(C(=O)c2ccc(F)cc2)C1` (configuration not stated): the result in assay [1], in [18], in assay [3], in assay [6] and in assay [8] was inactive. Also, the Potency entry in assay [2], in assay [4], in assay [5], in assay [7], in assay [9] and in [10] was “inactive” each time. Further, the Potency entry in assay [11], in [12], in assay [16], in assay [17] and in [13] was “inactive” in each case.

For the compound `CS(=O)(=O)c1cc(C(F)(F)F)ccc1C(=O)c1cnoc1C1CC1`, the outcome in assay [1], in assay [3], in [6] and in assay [8] was inactive. The Potency entry in assay [14], in assay [4], in assay [5], in [7], in assay [9] and in assay [10] was “inactive” in each case. The Potency result in assay [11], in assay [12], in assay [15], in [17] and in assay [13] was “inactive” throughout.

Regarding `CCCCP(CCCC)CCCC`, the result in [1], in assay [3] and in assay [6] was inactive. Further, the Potency entry in assay [14], in assay [2], in assay [4], in [9], in assay [10] and in [12] was “inactive” throughout. The Potency entry in assay [15], in assay [16], in assay [17] and in assay [13] was “inactive” in each case.

On to `CN1C(=S)CN=C(c2ccccc2)c2cc(Cl)ccc21`, for which the result in assay [1], in assay [18], in [3], in assay [6] and in [8] was inactive. Besides, the Potency entry in assay [2], in assay [4], in [5], in assay [9], in assay [10] and in assay [11] was “inactive” each time. Besides, the Potency result in assay [12], in [15], in assay [16], in [17] and in assay [13] was “inactive” in each case. Moreover, the Potency in assay [7] was 6.68 µM (active).

Values taken from PubChem BioAssay (Tox21).
